The text below walks through data of the supplement of paper PMC12067093, “Discovery and optimisation of a covalent ligand for TRIM25 and its application to targeted protein ubiquitination” (Chemical Science, 2025).

Targets with the largest changes are over-represented here; the source holds about 21,000 in all.

Compound in the assay: CC1Cc2ccccc2N1C(=O)C1CCCN(C1)C(=O)CCl (mixture of isomers) [TRIM25 ligand 11 (diastereomer mixture)]
Kind of assay: probe-labelled cysteine peptide fold change vs DMSO (competition) (log2 fold change); higher = less target engagement (more negative = stronger competition). The following applies: THP-1, incubation time: 4 h.
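Further: competitive chemoproteomic profiling in live THP-1 cells with an iodoacetamide desthiobiotin (IA-DTB) probe, comparing probe-labelled peptide intensities in compound-treated cells against DMSO-treated controls.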

Chain of UniProt Q13620 (Q13620 whole entry, looked up): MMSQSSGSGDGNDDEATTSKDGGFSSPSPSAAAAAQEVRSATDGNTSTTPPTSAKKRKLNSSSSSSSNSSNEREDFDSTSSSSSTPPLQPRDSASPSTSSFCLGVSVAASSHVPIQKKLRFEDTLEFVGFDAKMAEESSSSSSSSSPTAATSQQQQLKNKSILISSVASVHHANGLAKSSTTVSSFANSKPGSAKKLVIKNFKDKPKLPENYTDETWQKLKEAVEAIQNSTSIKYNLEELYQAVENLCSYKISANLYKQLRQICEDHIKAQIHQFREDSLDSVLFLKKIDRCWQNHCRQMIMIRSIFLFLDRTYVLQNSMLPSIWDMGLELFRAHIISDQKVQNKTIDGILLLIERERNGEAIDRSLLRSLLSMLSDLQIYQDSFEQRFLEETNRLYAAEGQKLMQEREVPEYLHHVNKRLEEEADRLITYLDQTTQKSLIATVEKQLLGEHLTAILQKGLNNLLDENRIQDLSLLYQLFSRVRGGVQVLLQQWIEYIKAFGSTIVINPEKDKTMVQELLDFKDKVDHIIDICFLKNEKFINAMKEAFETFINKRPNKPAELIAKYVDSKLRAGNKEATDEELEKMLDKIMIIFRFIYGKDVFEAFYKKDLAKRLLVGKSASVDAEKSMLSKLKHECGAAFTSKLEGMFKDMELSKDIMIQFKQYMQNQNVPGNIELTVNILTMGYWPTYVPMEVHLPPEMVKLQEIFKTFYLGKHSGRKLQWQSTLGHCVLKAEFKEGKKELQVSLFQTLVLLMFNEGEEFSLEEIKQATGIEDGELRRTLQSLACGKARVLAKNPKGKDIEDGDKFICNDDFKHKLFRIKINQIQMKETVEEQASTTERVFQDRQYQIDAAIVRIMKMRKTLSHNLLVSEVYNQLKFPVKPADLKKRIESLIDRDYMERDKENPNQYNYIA
Chain of UniProt P57737 (P57737 whole entry, looked up): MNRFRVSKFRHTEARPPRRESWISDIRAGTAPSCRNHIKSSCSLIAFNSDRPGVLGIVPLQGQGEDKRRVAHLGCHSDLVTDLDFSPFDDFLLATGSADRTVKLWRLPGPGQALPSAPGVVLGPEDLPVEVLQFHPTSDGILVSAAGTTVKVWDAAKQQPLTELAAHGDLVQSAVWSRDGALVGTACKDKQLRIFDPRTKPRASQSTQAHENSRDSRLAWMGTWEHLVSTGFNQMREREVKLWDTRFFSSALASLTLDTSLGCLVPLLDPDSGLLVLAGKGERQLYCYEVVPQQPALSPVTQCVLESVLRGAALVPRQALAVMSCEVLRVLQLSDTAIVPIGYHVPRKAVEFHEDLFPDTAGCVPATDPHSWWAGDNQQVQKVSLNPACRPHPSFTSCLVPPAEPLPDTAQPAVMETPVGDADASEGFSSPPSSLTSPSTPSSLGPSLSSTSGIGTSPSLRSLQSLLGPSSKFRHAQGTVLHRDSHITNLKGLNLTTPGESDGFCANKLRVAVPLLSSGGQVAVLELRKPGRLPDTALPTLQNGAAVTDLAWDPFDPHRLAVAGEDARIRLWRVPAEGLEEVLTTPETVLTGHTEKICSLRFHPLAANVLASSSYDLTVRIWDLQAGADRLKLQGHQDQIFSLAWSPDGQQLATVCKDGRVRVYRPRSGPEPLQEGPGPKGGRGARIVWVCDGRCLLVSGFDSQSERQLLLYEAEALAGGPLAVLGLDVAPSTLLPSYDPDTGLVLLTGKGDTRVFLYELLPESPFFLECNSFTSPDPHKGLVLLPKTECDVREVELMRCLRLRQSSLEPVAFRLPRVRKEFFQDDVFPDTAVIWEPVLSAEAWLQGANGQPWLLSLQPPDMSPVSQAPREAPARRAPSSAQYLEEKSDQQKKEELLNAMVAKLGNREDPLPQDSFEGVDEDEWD
Chain of UniProt Q9BTC0 (Q9BTC0 whole entry, looked up): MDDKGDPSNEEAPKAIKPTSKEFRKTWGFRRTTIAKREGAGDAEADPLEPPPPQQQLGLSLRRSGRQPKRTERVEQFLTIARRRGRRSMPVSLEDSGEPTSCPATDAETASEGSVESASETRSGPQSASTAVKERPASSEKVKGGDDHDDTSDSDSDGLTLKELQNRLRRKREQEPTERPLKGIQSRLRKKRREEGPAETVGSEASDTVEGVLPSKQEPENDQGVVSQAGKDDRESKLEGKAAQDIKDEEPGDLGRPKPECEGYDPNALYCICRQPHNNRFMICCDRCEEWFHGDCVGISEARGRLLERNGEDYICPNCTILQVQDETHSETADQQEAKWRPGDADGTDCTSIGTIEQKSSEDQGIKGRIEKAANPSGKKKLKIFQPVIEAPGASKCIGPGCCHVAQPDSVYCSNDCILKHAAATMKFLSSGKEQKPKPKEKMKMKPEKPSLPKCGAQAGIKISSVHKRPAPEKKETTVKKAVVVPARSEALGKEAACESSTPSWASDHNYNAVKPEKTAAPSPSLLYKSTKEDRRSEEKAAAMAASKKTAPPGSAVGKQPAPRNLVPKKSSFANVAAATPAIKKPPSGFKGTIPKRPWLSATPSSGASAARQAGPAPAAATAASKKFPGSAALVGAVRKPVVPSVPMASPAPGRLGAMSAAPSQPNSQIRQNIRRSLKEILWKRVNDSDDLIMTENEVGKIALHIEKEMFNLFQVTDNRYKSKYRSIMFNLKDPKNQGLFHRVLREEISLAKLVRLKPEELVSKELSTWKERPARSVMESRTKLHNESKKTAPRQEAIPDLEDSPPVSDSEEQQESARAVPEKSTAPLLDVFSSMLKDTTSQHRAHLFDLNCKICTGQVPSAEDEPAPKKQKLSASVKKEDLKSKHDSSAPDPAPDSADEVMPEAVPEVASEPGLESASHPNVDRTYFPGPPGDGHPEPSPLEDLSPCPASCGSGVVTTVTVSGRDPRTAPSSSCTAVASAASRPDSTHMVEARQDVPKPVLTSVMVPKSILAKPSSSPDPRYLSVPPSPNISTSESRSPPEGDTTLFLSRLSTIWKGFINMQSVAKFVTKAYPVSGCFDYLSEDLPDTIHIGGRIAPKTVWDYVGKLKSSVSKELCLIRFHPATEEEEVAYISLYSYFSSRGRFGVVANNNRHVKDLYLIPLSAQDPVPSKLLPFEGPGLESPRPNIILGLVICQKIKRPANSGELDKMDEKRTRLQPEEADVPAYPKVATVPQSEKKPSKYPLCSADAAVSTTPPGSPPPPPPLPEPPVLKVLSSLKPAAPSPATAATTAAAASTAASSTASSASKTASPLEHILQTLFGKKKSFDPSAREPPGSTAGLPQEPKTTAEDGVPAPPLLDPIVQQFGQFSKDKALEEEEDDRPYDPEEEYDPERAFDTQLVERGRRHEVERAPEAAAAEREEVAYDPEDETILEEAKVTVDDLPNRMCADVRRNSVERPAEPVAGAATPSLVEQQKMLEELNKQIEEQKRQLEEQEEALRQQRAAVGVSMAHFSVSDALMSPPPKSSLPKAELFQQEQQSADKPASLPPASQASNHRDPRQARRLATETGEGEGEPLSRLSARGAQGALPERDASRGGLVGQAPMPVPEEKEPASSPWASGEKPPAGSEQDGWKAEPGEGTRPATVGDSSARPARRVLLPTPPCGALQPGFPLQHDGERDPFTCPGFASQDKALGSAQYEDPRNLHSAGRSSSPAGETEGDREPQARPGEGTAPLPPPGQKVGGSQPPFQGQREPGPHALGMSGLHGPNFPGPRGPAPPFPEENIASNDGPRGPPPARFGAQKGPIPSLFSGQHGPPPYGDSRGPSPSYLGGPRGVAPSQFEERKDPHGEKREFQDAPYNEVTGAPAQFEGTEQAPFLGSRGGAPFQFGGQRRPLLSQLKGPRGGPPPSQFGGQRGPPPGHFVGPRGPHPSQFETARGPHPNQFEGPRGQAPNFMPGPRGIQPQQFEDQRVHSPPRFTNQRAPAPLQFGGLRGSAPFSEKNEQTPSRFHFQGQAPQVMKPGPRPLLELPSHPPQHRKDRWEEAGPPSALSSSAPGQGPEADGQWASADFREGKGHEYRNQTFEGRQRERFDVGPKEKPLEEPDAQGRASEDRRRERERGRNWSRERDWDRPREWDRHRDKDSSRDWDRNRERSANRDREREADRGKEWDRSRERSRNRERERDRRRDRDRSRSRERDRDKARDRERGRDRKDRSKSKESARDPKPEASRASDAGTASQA
Chain of UniProt Q9Y5R6 (Q9Y5R6 whole entry): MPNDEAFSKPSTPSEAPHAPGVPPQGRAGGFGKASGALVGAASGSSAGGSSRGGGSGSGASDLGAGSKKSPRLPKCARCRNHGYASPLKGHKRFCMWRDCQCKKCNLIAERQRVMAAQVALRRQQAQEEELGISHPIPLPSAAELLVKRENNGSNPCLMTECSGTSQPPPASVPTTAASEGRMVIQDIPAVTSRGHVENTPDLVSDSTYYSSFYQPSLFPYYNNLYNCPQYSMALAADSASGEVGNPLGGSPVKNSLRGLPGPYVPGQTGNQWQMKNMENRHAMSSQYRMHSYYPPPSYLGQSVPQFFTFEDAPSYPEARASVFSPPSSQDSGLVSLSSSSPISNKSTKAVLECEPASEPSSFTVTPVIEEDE
Chain of UniProt Q9BVJ7 (Q9BVJ7 whole entry, looked up): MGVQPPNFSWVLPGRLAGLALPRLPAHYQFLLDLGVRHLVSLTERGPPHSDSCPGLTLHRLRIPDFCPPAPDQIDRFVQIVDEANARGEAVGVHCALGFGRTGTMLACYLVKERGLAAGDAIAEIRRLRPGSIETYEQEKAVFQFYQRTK
Chain of UniProt Q9BPW9 (Q9BPW9 whole entry, looked up): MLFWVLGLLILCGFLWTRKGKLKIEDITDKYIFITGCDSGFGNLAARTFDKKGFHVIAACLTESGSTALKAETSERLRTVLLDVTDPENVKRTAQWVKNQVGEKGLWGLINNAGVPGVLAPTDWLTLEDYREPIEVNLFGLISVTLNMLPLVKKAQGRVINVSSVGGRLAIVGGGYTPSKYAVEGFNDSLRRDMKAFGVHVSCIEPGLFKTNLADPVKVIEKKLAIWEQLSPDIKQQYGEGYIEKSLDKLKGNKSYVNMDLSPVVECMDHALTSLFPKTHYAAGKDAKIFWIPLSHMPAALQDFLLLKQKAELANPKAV

On to “CORO7_P57737_691_IVWVCDGR (UniProt P57737)”, for which the “probe-labelled cysteine peptide fold change” value runs as follows: (10 µM) 0.154; (50 µM) 0.334.
Take “CRIP2_P52943_150_DWHRPCLR (UniProt P52943)”: the “probe-labelled cysteine peptide fold change” value was 0.642 (10 µM) and -0.0653 (50 µM).
Turning to “DENND3_A2RUS2_1094_DTSTSFLAFQLLPEEEQLWAACAGR (UniProt A2RUS2)”, the “probe-labelled cysteine peptide fold change” value (10 µM) is 1.22 and the “probe-labelled cysteine peptide fold change” value (50 µM) was -0.0979.
Turning to “CPT2_P23786_512_CSEAFVREPSR (UniProt P23786)”, the “probe-labelled cysteine peptide fold change” value is -0.197 (10 µM) and -0.0581 (50 µM).
For “CTNNBL1_Q8WYA6_370_VLDHAMIGPEGTDNCHK (UniProt Q8WYA6)”, the “probe-labelled cysteine peptide fold change” value (10 µM) was -0.0184 and the “probe-labelled cysteine peptide fold change” value (50 µM) was -0.103.
In the case of “DENR_O43583_44_VLYCGVCSLPTEYCEYMPDVAK (UniProt O43583)”, the “probe-labelled cysteine peptide fold change” value (10 µM) was -0.0798 and the “probe-labelled cysteine peptide fold change” value (50 µM) is -0.0802.
On the same counts, the results for “DNM1L_O00429_300_LLMHHIRDCLPELK (UniProt O00429)” are -0.355 and -0.178.
With “DOK3_Q7L591_133_LADCVSVLPADGESCPR (UniProt Q7L591)”, the “probe-labelled cysteine peptide fold change” value turned out to be 0.0537 (10 µM) and 0.00634 (50 µM).
As to “DDX28_Q9NUL7_360_LHCIMPHVK (UniProt Q9NUL7)”, the “probe-labelled cysteine peptide fold change” value reads like this: (10 µM) -0.061; (50 µM) 0.0889.
Turning to “DPYSL2_Q16555_439_THNSSLEYNIFEGMECR (UniProt Q16555)”, the “probe-labelled cysteine peptide fold change” value is, setting by setting: (10 µM) 0.0805; (50 µM) -0.109.
With “DIP2B_Q9P265_1282_TCVVVAEERPR<|>DIP2C_Q9Y2E4_1263_TCVVVAEERPR (UniProt Q9Y2E4+Q9P265)”, the “probe-labelled cysteine peptide fold change” value reads like this: (10 µM) 0.0276; (50 µM) 0.197.
Consider “DIDO1_Q9BTC0_1449_MCADVR (UniProt Q9BTC0)”, for which the “probe-labelled cysteine peptide fold change” value was -0.0543 (10 µM) and -0.242 (50 µM).
Regarding “DCTN4_Q9UJW0_280_CEHNLSKPEFNPTSIK (UniProt Q9UJW0)”, the “probe-labelled cysteine peptide fold change” value runs as follows: (10 µM) 0.246; (50 µM) 0.175.
As to “DUSP23_Q9BVJ7_95_GEAVGVHCALGFGR (UniProt Q9BVJ7)”, the “probe-labelled cysteine peptide fold change” value is -0.00709 (10 µM) and 0.14 (50 µM).
“DIAPH1_O60610_1227_AGCAVTSLLASELTK (UniProt O60610)”: the “probe-labelled cysteine peptide fold change” value by setting is: (10 µM) -0.0516; (50 µM) -0.221.
As to “DHX37_Q8IY37_766_LSCPITALGR (UniProt Q8IY37)”, the “probe-labelled cysteine peptide fold change” value by setting is: (10 µM) -0.0635; (50 µM) 0.0316.
Regarding “DDX42_Q86XP3_333_ELEPGDGPIAVIVCPTR (UniProt Q86XP3)”, the “probe-labelled cysteine peptide fold change” value (10 µM) amounted to 0.0933 and the “probe-labelled cysteine peptide fold change” value (50 µM) amounted to 0.0408.
As to “CUL4B_Q13620_297_CWQNHCR (UniProt Q13620)”, the “probe-labelled cysteine peptide fold change” value runs as follows: (10 µM) 0.0567; (50 µM) 0.295.
For “DCLRE1C_Q96SD1_34_AYFLSHCHK (UniProt Q96SD1)”, the “probe-labelled cysteine peptide fold change” value by setting is: (10 µM) 0.0604; (50 µM) -0.0702.
On the same counts, the results for “DDX56_Q9NY93_185_SLLCHLPR (UniProt Q9NY93)” are 0.556 and 0.332.
Taken in the same sequence, the figures for “CSTF2_P33240_62_GYGFCEYQDQETALSAMR (UniProt P33240)” were -0.512 and -0.471.
Turning to “DDX21_Q9NR30_539_TGVCICFYQHK (UniProt Q9NR30)”, the “probe-labelled cysteine peptide fold change” value is -0.0402 (10 µM) and -0.0081 (50 µM).
“CPSF4_O95639_162_RVICVNYLVGFCPEGPSCK (UniProt O95639)”: the “probe-labelled cysteine peptide fold change” value by setting is: (10 µM) -0.292; (50 µM) 0.0715.
As for “DPP9_Q86TI2_184_TQCSGPR (UniProt Q86TI2)”, the “probe-labelled cysteine peptide fold change” value is -0.111 (10 µM) and -0.073 (50 µM).
Regarding “DDX17_Q92841_166+199_GGDVCPKPVFAFHHANFPQYVMDVLMDQHFTEPTPIQCQGFPLALSGR (UniProt Q92841)”, the “probe-labelled cysteine peptide fold change” value by setting is: (10 µM) -0.612; (50 µM) -0.604.
Taken in the same sequence, the figures for “CRYBG1_Q9Y4K1_581+609_EVQLPTCHSNEPEVVSVASCAPPQEEVLGNEHSHCTAELAAK (UniProt Q9Y4K1)” were 0.00451 and -0.813.
Consider “DAXX_Q9UER7_106_AHSLFLASAEFCNILSR (UniProt Q9UER7)”, for which the “probe-labelled cysteine peptide fold change” value by setting is: (10 µM) 0.442; (50 µM) 1.38.
In the case of “DDX28_Q9NUL7_453_DILLCTDIASR (UniProt Q9NUL7)”, the “probe-labelled cysteine peptide fold change” value came to 0.0908 (10 µM) and 0.0393 (50 µM).
Taken in the same sequence, the figures for “DHX9_Q08211_608+612_KDKDDDGGEDDDANCNLICGDEYGPETR (UniProt Q08211)” were -0.128 and -0.345.
For the target “CSNK1A1_P48729_249_MSTPVEVLCK (UniProt P48729)”, the “probe-labelled cysteine peptide fold change” value is -0.305 (10 µM) and -0.401 (50 µM).
“DMRT1_Q9Y5R6_105_CNLIAER (UniProt Q9Y5R6)”: the “probe-labelled cysteine peptide fold change” value runs as follows: (10 µM) 1.19; (50 µM) 0.0204.
“DHRS7_Q9Y394_233_TELATYPGIIVSNICPGPVQSNIVENSLAGEVTK (UniProt Q9Y394)”: the “probe-labelled cysteine peptide fold change” value by setting is: (10 µM) -0.0824; (50 µM) 0.0763.
Taken in the same sequence, the figures for “CTSB_P07858_93_EQWPQCPTIK (UniProt P07858)” were -0.026 and -0.172.
“DTWD2_Q8NBA8_143_FSEERDPELSTVCR (UniProt Q8NBA8)”: the “probe-labelled cysteine peptide fold change” value amounted to 0.148 (10 µM) and 0.0336 (50 µM).
On the same counts, the results for “DNAJA1_P31689_271_RGEDLFMCMDIQLVEALCGFQK (UniProt P31689)” are -0.021 and 0.281.
In the case of “DDX42_Q86XP3_382_ALQEGAEIVVCTPGR (UniProt Q86XP3)”, the “probe-labelled cysteine peptide fold change” value (10 µM) was determined as 0.0737 and the “probe-labelled cysteine peptide fold change” value (50 µM) stood at 0.0996.
Turning to “DDX60L_Q5H9U9_502_CHVDEQSR (UniProt Q5H9U9)”, the “probe-labelled cysteine peptide fold change” value is, setting by setting: (10 µM) -0.013; (50 µM) -0.526.
As to “DHRS9_Q9BPW9_60_GFHVIAACLTESGSTALK (UniProt Q9BPW9)”, the “probe-labelled cysteine peptide fold change” value reads like this: (10 µM) 0.105; (50 µM) 0.197.
